Laboratory results as given in PubChem BioAssay (Tox21).
Results filed as inconclusive are left out. Activity calls are given as the source filed them. Unless noted, calls come from the whole dose curve; as a rule, active = well fitted curve in the direction sought with a large enough effect in the repeat runs; inconclusive = weak or mixed curves; inactive = no such curve, though single readings can be large; an effect the other way counts as inactive or inconclusive.

Legend:
[1] = qHTS assay to identify small molecule antagonists of the estrogen related receptor (ERR) signaling pathway from Tox21 library - cell viability counter screen (AID 1224834); note: nearly all actives have a fitted effect of over 30% in size
How it was run: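 Seeded ERR cells were rested 6 h at 37 C/5% CO2 before compounds, positive and negative controls or DMSO were added. Incubation continued for 17.5 h, and viability was then quantified by CellTiter-Fluor fluorescence.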

[2] = biological target: Luciferin 4-monooxygenase (Photinus pyralis) (UniProt P08659); assay: qHTS assay to identify small molecule inhibitors of firefly luciferase (AID 1224835); note: nearly all actives have a fitted effect of over 25% in size
Luciferin 4-monooxygenase (Photinus pyralis), sequence (P08659 whole entry, looked up): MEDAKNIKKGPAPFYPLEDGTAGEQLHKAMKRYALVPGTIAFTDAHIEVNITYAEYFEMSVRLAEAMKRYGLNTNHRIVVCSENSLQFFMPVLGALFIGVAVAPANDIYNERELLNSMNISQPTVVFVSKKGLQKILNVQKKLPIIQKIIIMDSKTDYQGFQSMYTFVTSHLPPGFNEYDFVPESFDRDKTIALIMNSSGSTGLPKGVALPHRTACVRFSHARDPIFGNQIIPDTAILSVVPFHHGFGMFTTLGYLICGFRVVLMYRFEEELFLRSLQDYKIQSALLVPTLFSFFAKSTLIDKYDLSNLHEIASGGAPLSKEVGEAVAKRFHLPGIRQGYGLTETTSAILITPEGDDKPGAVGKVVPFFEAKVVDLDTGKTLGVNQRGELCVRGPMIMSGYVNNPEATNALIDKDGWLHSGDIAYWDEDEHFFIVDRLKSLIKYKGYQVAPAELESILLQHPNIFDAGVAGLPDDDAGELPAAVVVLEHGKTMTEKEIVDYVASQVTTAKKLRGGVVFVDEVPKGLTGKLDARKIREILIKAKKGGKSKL
How it was run: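 Inhibition of purified Photinus luciferase is measured by luminescence. Substrate levels (D-luciferin, ATP) sit at their KM values. Each compound is tested in a concentration series.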

[3] = qHTS assay to identify small molecule agonists of the constitutive androstane receptor (CAR) signaling pathway - cell viability counter screen (AID 1224836); note: nearly all actives have a fitted effect of over 45% in size
How it was run: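 Fluorescence from CellTiter-Fluor indicates live cells after 23 h exposure. The human hepatoma line expresses hCAR and a CYP2B6-2.2kb reporter. Incubation medium contains 0.75 uM PK11195 (final).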

[4] = qHTS assay to identify small molecule antagonists of the constitutive androstane receptor (CAR) signaling pathway - cell viability counter screen (AID 1224837); note: nearly all actives have a fitted effect of over 45% in size
How it was run: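 To flag cytotoxic false antagonists, HepG2 hCAR/CYP2B6-2.2kb cells were treated 23 hr with 15-concentration compound series and 50 nM CITCO at 37 C/5% CO2; CellTiter-Fluor fluorescence was the measured end point.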

[5] = biological target: Thyrotropin receptor (Homo sapiens) (UniProt P16473); assay: qHTS assay to identify small molecule agonists of the thyroid stimulating hormone receptor (TSHR) signaling pathway (AID 1224843; calls by dose curve; note: nearly all actives have a fitted effect of over 45% in size)
Thyrotropin receptor (Homo sapiens), sequence (P16473 whole entry, looked up): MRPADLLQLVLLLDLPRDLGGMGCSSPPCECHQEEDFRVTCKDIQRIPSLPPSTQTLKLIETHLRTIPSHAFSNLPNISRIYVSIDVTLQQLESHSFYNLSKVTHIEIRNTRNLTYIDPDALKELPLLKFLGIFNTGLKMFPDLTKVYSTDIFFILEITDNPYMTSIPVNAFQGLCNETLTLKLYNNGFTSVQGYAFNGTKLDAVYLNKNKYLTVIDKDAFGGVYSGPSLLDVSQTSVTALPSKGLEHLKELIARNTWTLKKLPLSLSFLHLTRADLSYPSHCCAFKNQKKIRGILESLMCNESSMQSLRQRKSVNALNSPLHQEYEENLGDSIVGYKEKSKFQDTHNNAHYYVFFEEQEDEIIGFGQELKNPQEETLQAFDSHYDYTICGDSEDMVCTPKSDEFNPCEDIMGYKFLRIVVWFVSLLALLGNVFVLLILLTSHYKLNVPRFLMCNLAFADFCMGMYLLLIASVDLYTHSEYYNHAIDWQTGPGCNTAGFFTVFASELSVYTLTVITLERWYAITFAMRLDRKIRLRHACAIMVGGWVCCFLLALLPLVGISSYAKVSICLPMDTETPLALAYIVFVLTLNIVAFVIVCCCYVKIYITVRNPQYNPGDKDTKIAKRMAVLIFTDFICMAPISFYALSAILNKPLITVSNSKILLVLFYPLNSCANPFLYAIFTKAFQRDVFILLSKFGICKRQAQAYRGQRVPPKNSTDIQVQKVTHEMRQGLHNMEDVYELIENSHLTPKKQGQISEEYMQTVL
How it was run: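 Agonist activity read as cAMP rise via d2/cryptate HTRF competition, 1 h room-temperature detection, in HEK293 cells expressing TSHR. Fifteen-point titrations, each run in triplicate, with a 30 min room-temperature incubation beforehand.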

[6] = qHTS assay to identify small molecule agonists of the hypoxia (HIF-1) signaling pathway - cell viability counter screen (AID 1224844; calls by dose curve; note: nearly all actives have a fitted effect of over 50% in size)
How it was run: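 HRE-bla ME-180; 0.5% dFBS; cpd 17 h, 37C, 5% CO2; CellTiter-Glo lum., 30 min RT, post-FRET read, same wells.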

[7] = qHTS assay to identify small molecule agonists of H2AX (AID 1224845; active = well fitted activation curve with a large enough effect in the signal ratio in the repeat runs, not every such curve was filed as active; the % refers to the signal ratio)
How it was run: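 Phospho-H2AX Ser139 measured by HTRF (ex 320 nm; em 665 and 620 nm) after 24 hr antibody incubation. Compounds, 15 concentrations, 0.76% DMSO, were applied to CHO-K1 cells for 3hr at 37C before lysis.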

[8] = qHTS assay to identify small molecule agonists of the hypoxia (HIF-1) signaling pathway (AID 1224846; active = well fitted activation curve with a large enough effect in the signal ratio in the repeat runs, not every such curve was filed as active; the % refers to the signal ratio)
How it was run: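 Reporter induction in HRE-bla ME-180 cells is taken as agonism: cells sit 5 hrs after plating, receive compounds or DMSO only, incubate 17 hrs at 37C under 5% CO2, and are loaded with CCF4-AM for beta-lactamase FRET measurement.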

[9] = qHTS assay to identify small molecule agonists of H2AX - cell viability counter screen (AID 1224847; calls by dose curve; note: top concentration of the series differs between compounds; nearly all actives have a fitted effect of over 30% in size)
How it was run: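 Viability of CHO-K1 (wild type) cells after 3 hr compound exposure was measured by CellTiter-Glo luminescence.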

[10] = qHTS RealTime-Glo MT Cell Viability Assay in HepG2 cells - 24 hour (AID 1224867); note: nearly all actives have a fitted effect of over 50% in size
How it was run: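 HepG2 cells were seeded at 600 cells/well together with NanoLuc luciferase and a cell-permeant prosubstrate, preincubated 5 h at 37 C/5% CO2, then pin-dosed with compounds in DMSO. Nonlytic luminescence from viable cells was read at each time point.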

[11] = qHTS RealTime-Glo MT Cell Viability Assay in HEK293 cells - 32 hour (AID 1224868); note: top concentration of the series differs between compounds; nearly all actives have a fitted effect of over 50% in size
How it was run: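 HEK293 cells were seeded at 600 cells/well together with NanoLuc luciferase and cell-permeant prosubstrate, preincubated 5 h at 37 C/5% CO2, then given compound in DMSO by pintool. Luminescence from viable-cell prosubstrate reduction was read repeatedly over 40 h.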

[12] = A CellTox Green Cytotoxicity Assay to monitor cytotoxicity in HEK293 cells - 0 hour (AID 1224869); note: nearly all actives have a fitted effect of over 50% in size
How it was run: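 Tox21 screen in HEK293: membrane-impermeant cyanine dye fluoresces on binding dead-cell DNA; compound pinned 5 h post-seeding, plates held at 37 C, signal read repeatedly through 40 h.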

[13] = biological target: Nuclear receptor subfamily 1 group I member 3 (Homo sapiens) (UniProt Q14994); assay: qHTS assay to identify small molecule agonists of the constitutive androstane receptor (CAR) signaling pathway (AID 1224839);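 note: HepG2 cells stably carrying human CAR and a CYP2B6 luciferase reporter; nearly all actives have a fitted effect of over 15% in size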
Nuclear receptor subfamily 1 group I member 3 (Homo sapiens), sequence (Q14994 whole entry, looked up): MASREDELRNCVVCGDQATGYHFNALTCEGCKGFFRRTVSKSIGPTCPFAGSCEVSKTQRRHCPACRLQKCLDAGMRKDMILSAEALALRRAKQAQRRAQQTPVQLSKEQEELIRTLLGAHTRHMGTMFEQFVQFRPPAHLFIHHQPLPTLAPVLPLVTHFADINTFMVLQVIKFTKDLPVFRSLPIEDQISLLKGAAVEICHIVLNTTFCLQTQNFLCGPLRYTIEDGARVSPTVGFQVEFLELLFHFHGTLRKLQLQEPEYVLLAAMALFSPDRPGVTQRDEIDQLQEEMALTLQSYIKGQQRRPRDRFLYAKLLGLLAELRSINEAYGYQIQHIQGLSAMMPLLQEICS
How it was run: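 Stable hCAR/CYP2B6-2.2kb HepG2 line in DMEM with 10% FBS; compounds (15 concentrations) and 0.75 uM PK11195 final, 24 h at 37 C/5% CO2, then ONE-Glo luminescence after 30 min.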

[14] = biological target: Nuclear receptor subfamily 1 group I member 3 (Homo sapiens) (UniProt Q14994); assay: qHTS assay to identify small molecule antagonists of the constitutive androstane receptor (CAR) signaling pathway (AID 1224838);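 note: HepG2 cells stably expressing hCAR with CYP2B6 luciferase reporter stimulated by CITCO; nearly all actives have a fitted effect of over 40% in size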
How it was run: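 Human hepatoma HepG2 cells expressing hCAR and a CYP2B6 promoter (2.2 kb) luciferase construct; compound titration (15 points) with 50 nM CITCO final, 24 h at 37 C/5% CO2; luminescence via ONE-Glo after 30 min at room temperature.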

[15] = qHTS assay to identify small molecule antagonists of the estrogen related receptor signaling pathway with the pleiotropic PPARgamma coactivator (PGC) from Tox21 10K library - cell viability counter screen (AID 1224840; active = well fitted cell-killing curve with a large enough effect in the repeat runs, not every such curve was filed as active; note: nearly all actives have a fitted effect of over 40% in size)
How it was run: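 Seeded PGC/ERR cells (2,000/well, 6 h, 37 C/5% CO2) get compound by pin tool; 17.5 h incubation at 37 C; CellTiter-Fluor added, 30 min, fluorescence measured.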

[16] = qHTS assay to identify small molecule agonists of the estrogen related receptor signaling pathway with the pleiotropic PPARgamma coactivator (PGC) from Tox21 10K library (AID 1224842); note: nearly all actives have a fitted effect of over 15% in size
How it was run: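 Luminescence from One-Glo (30 min, room temperature) measured after PGC/ERR cells had 18 h at 37 C with pinned compound (23 nL in DMSO). Cells had been seeded at 2,000 per well and pre-incubated 6 h.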

[17] = qHTS assay to identify small molecule antagonists of the estrogen related receptor (ERR) signaling pathway from Tox21 library (AID 1224848); note: nearly all actives have a fitted effect of over 50% in size
How it was run: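 Luciferase luminescence (ONE-Glo, 30 min room temperature) was the read-out. Cells of the NTP-supplied ERR line, 2,000 per well, were given 6 h at 37 C before compound addition in DMSO and 18 h exposure at 37 C.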

[18] = qHTS assay to identify small molecule agonists of the estrogen related receptor (ERR) signaling pathway from Tox21 library (AID 1224849; calls by dose curve; note: nearly all actives have a fitted effect of over 15% in size); conditions: ERR reporter cell line, ONE-Glo luciferase, 18 h; at 92.4 µM (top of the series) unless noted
How it was run: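 Tox21 compounds tested for ERR agonism in an NTP reporter cell line: 18 h treatment at 37 C, then ONE-Glo luminescence.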

[19] = qHTS assay to identify small molecule antagonists of the estrogen related receptor signaling pathway with the pleiotropic PPARgamma coactivator (PGC) from Tox21 10K library (AID 1224841; call rule not given here)
How it was run: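 Test chemicals dissolved in DMSO were applied to pre-incubated (6 h) PGC/ERR cells at 2,000 cells/well for an 18 h, 37 C treatment; reporter luminescence was then read using One-Glo.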
% is set by controls: 0 for no effect and ±100 for the full control effect.

C=CC(C)CCC=C(C)C (centres undefined)
inactive: Potency [1] | Potency [2] | Potency [3] | Potency [4] | Potency [5] | Potency [6] | Potency [7] | outcome [8] | Potency [9] | outcome [10] | Potency [11] | Potency [12]

CCCc1ccc(OC)cc1
inactive: Potency [1] | Potency [2] | Potency [3] | Potency [4] | Potency [5] | Potency [6] | Potency [7] | outcome [8] | Potency [9] | outcome [10] | Potency [11] | Potency [12]

O=C(O)c1ccccc1-n1cc(C(=O)O)c(=O)c2cc(Nc3c(F)cc(F)cc3Cl)c(Cl)cc21
inactive: Potency [1] | Potency [2] | Potency [3] | Potency [13] | Potency [5] | Potency [6] | Potency [7] | outcome [8] | Potency [9] | outcome [10] | Potency [11] | Potency [12]

CC(C)CCCCCCCOC(=O)c1ccc(C(=O)OCCCCCCCC(C)C)c(C(=O)OCCCCCCCC(C)C)c1
inactive: Potency [1] | Potency [2] | Potency [3] | Potency [14] | Potency [13] | Potency [15] | Potency [16] | Potency [5] | Potency [6] | outcome [8] | Potency [9] | Potency [17] | activity change, positive = activation [18] -6.08% | outcome [10] | Potency [11] | Potency [12]

CC(O)C(C)O (centres undefined)
inactive: Potency [1] | Potency [2] | Potency [3] | Potency [14] | Potency [13] | Potency [15] | Potency [5] | Potency [6] | Potency [7] | outcome [8] | Potency [9] | outcome [10] | Potency [11] | Potency [12]

CCCCCCCCCCCCSCCOCCO
inactive: Potency [1] | Potency [2] | Potency [3] | Potency [15] | Potency [16] | Potency [5] | Potency [6] | Potency [7] | outcome [8] | Potency [9] | Potency [17] | activity change, positive = activation [18] -7.91% [at 42.5 µM] | outcome [10] | Potency [11] | Potency [12]

CC(C)(C)NCC(O)COc1ccc(NC(=O)NC2CCCCC2)cc1 (centres undefined)
inactive: Potency [1] | Potency [2] | Potency [3] | Potency [14] | Potency [15] | Potency [5] | Potency [7] | outcome [8] | Potency [9] | Potency [12]

C[C@H](N)C(=O)N[C@@H](C)C(=O)NC1[C@H]2CN(c3nc4c(cc3F)c(=O)c(C(=O)O)cn4-c3ccc(F)cc3F)C[C@@H]12 (some centres undefined)
inactive: Potency [1] | Potency [2] | Potency [3] | Potency [14] | Potency [15] | Potency [19] | Potency [5] | Potency [6] | Potency [7] | Potency [9] | outcome [10] | Potency [11] | Potency [12]
